Test results reported in PubChem BioAssay AID1053205 (Broad Institute, 2014).
Entries with a potency or affinity are not part of this list. Inconclusive results are not listed. The source made the active and inactive calls.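 Rule for the calls: active = compounds lowering the FRET ratio whose fitted half-maximal concentration is at most twice their top tested dose; inconclusive = flat partial drop between 30 and 70 percent, or bad fit; inactive = the rest.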

Target: Voltage-dependent L-type calcium channel subunit alpha-1D (Homo sapiens) (UniProt Q01668)
Sequence (Q01668 whole entry, looked up): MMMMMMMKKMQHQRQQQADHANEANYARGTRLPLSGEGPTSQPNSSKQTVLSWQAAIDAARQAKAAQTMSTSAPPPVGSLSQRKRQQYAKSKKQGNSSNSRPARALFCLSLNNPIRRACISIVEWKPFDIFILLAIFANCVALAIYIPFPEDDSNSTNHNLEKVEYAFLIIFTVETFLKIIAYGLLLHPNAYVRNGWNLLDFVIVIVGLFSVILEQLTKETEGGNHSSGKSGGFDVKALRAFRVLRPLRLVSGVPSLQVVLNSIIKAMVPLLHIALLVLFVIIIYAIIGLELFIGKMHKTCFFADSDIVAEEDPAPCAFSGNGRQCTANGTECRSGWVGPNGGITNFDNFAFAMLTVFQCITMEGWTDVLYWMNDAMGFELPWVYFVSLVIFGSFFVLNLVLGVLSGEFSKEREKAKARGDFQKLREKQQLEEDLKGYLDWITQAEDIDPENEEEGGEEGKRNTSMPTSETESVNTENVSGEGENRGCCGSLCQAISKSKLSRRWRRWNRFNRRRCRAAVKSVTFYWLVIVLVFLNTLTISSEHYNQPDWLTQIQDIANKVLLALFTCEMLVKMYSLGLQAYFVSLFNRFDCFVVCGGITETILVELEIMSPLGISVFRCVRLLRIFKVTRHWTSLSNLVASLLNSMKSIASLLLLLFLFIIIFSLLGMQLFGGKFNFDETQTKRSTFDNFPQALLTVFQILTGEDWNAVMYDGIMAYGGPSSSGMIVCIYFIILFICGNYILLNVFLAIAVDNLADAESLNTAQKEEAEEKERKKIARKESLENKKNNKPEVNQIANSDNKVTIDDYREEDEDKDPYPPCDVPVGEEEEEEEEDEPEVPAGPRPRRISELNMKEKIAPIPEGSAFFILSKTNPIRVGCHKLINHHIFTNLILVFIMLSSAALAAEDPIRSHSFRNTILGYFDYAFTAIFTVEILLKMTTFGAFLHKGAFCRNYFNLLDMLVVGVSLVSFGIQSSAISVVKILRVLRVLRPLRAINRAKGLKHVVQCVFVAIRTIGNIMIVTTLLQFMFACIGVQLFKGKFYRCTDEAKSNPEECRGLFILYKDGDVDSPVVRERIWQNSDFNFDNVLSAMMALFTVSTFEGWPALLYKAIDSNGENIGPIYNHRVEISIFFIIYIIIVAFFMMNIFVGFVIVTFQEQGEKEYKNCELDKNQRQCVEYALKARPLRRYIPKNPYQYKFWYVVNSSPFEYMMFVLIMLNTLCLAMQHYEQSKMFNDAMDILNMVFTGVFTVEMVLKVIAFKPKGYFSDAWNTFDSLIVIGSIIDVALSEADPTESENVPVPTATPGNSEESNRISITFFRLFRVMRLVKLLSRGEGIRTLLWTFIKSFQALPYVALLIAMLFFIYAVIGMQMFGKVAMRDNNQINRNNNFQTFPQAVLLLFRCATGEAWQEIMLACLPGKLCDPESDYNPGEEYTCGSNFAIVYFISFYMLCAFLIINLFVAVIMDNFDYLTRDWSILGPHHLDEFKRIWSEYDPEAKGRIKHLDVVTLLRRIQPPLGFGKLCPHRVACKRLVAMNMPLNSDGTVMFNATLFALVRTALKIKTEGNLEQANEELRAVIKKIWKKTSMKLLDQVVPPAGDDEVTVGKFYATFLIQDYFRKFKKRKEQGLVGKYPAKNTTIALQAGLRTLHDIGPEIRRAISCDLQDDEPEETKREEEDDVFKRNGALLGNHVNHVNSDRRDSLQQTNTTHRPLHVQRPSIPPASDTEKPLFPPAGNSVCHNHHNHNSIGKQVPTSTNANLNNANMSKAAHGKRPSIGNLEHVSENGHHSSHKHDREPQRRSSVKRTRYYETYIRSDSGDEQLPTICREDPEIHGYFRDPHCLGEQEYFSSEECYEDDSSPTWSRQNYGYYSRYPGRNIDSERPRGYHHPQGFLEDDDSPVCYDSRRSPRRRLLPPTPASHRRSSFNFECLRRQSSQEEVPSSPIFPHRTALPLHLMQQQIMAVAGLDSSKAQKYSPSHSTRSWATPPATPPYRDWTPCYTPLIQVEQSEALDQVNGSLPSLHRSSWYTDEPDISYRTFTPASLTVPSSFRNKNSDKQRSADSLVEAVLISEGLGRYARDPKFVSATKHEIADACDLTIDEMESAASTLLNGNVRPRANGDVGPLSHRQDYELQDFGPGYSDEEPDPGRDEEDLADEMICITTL
Assay: inhibitors of CaV1.3 ICDI-IQ binding, dose response, cell-based, HEK293, YFP-IQ/CFP-ICDI FRET, cherry-picks (AID 1053205);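 note: 0% = median of neutral control wells and -100% = median of positive control wells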
Details: HEK293 YFP-IQ/CFP-ICDI FRET ratio, 10 min; series mostly up to 35 µM

outcome, inactive:
CSCCC1(C(=O)O)NC(c2ccccc2O)C2C(=O)N(C(C)C)C(=O)C21 (stereo unspecified)
CCOc1ccc(NC(=O)CN(C)C(=O)CCCNC(=O)c2ccc(Cl)cc2)cc1OCC
CCOC(=O)C1CCCN(CCCc2ccccc2)C1 (stereo unspecified)
CCOC(=O)c1c(C)n(C)c2ccc(OCC(O)CN3CCC(C)CC3)cc12 (stereo unspecified)
C=CCn1c(=N)c(C#N)cc2c(=O)n3ccccc3nc21
O=C(Nc1ccc(-c2ccco2)cc1)C1CCCN(Cc2ccco2)C1 (stereo unspecified)
Cn1cnc(S(=O)(=O)Nc2ccc(OC(F)(F)F)cc2)c1
CCn1c(=NC(=O)CSC(C)=O)sc2cc(OC)ccc21
COc1ccccc1OCc1ccc(C(=O)N(C)c2ccccc2)o1
COC(=O)C1=CN(C)C=C(C(=O)OC)C1c1ccccc1Cl
CN(C)C(=O)CSc1nc2ccc(C(=O)c3ccccc3)cc2[nH]1
CC(=O)c1cc2c(ccc3ccccc32)oc1=O
CN1CCc2c(sc(NC(=O)C3CCCCC3)c2C(N)=O)C1
CCOC(=O)C1=CN(CC2CCCO2)C=C(C(=O)OCC)C1c1ccccc1C(F)(F)F (stereo unspecified)
Cc1ccc2c(c1)-c1c(cnn1CC(=O)Nc1ccccc1N1CCN(C)CC1)CO2
CCOc1ccc(S(=O)(=O)Nc2ccc(C(=O)N(CC)CC(=O)NCc3cccs3)cc2)cc1
CCCOc1c(Br)cc(C2C3=C(CCCC3=O)N(C)C3=C2C(=O)CCC3)cc1OC
Cc1ccc(-n2nnnc2CNC(=O)C(=O)c2c[nH]c3ccccc23)cc1C
Cc1cc2c(C)cc(=O)oc2c2c1NCCC2
N#C/C(=C\c1ccco1)C(=O)Nc1cccc2ncccc12
O=C(/C=C/c1ccccc1)C1=C(O)C(=O)N(CCO)C1c1ccc2c(c1)OCO2 (stereo unspecified)
COc1ccc(S(=O)(=O)N2CCCC2CNC(=O)C(=O)NC2CCCC2)cc1 (stereo unspecified)
COc1ccc(C(=O)Oc2cc(N)n(S(=O)(=O)c3ccccc3)n2)cc1
CC1(C)CC(=O)C2=C(C1)OC(N)=C(C#N)[C@@H]2c1ccccc1[N+](=O)[O-]
COc1cc(C2C3=C(CC(C)(C)CC3=O)N(C)C3=C2C(=O)CC(C)(C)C3)cc(Br)c1O
Cc1ccc(O)c(NC(=S)NC(=O)COc2ccc(Br)cc2)c1
Fc1ccc(-c2nc3ccccn3c2NCc2ccc3c(c2)OCO3)cc1
Cc1oc(/N=C/c2ccc(O)cc2O)c(C#N)c1C
CCc1cccc(C)c1NC(=S)NCc1ccc2c(c1)cc(C)n2C
Cc1c(C(=O)NCc2ccc3c(c2)OCCO3)sc(=O)n1Cc1ccccc1F
CCc1nc(SCC(=O)c2ccccc2)c2ccccc2n1
N=c1oc2cc(O)ccc2cc1C(=O)Nc1ccc(Br)cc1
Cc1nc(CCNC(=O)Cc2ccc(Cl)cc2)cs1
CCCCCCSc1cc(-c2nc3cc(C)ccn3c2NCCCC)ccc1OC
N#CC1=C(N)Oc2cc(N)ccc2C1c1ccc(F)cc1F (stereo unspecified)

FRET change, negative = inhibition, inactive:
N#C/C(=C\c1ccc(N2CCOCC2)o1)C(=O)NCCc1ccccc1 166% [at 8 µM]
